Data reported in PubChem BioAssay (Tox21).
Inconclusive results are not listed. Active and inactive are the calls of the source. Unless noted, calls come from the whole dose curve; as a rule, active = well fitted curve in the direction sought with a large enough effect in the repeat runs; inconclusive = weak or mixed curves; inactive = no such curve, though single readings can be large; an effect the other way counts as inactive or inconclusive.

Assays:
[1] = target: Retinoic acid receptor RXR-alpha (Homo sapiens) (UniProt P19793); test: qHTS assay to identify small molecule agonists of the RXR signaling pathway (AID 1159527; calls by dose curve; note: nearly all actives have a fitted effect of over 35% in size)
Sequence of Retinoic acid receptor RXR-alpha (Homo sapiens) (P19793 whole entry, looked up): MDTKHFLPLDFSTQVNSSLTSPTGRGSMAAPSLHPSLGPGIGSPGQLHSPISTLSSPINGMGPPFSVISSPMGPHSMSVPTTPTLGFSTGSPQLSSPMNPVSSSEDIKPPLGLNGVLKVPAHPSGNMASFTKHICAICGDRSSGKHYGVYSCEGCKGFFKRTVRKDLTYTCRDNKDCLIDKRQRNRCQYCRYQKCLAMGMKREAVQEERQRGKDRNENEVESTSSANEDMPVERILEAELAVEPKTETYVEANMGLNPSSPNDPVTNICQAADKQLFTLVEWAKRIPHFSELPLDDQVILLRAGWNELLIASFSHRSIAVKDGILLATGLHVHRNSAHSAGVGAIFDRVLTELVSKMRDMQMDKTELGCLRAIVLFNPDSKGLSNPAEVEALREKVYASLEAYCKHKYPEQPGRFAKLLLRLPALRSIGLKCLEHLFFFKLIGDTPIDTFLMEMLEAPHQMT
Outline: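 Reporter activation is measured as beta-lactamase activity via FRET substrate cleavage (emission 460/530 nm) in HEK 293T cells expressing an RXR-alpha-driven bla construct, following 16 hr compound exposure at 37 C.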

[2] = qHTS assay to identify small molecule agonists of the RXR signaling pathway - cell viability counter screen (AID 1159529); note: series mostly up to about 77 µM; nearly all actives have a fitted effect of over 50% in size
Outline: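 Tox21 10K compounds were tested for cytotoxicity against GeneBLAzer RXR-alpha HEK 293T cells grown in 2% charcoal-stripped FBS. Exposure lasted 16 hr at 37 C, 5% CO2; viability read by CellTiter-Glo luminescence.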

[3] = qHTS assay to identify small molecule antagonists of the retinoid acid receptor (RAR) signaling pathway - cell viability counter screen (AID 1159551); note: nearly all actives have a fitted effect of over 35% in size
Outline: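 Cytotoxicity counter screen: ATP content quantified by CellTiter-Glo luminescence in C3RL4 cells treated 6 hr at 37 C with compound and retinol (1 uM final). Cells plated at 1,000/well and cultured overnight before dosing.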

[4] = qHTS assay to identify small molecule antagonists of the retinoic acid receptor (RAR) signaling pathway (AID 1159552; note: nearly all actives have a fitted effect of over 50% in size)
Outline: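 Overnight-plated C3RL4 reporter cells get compound, then retinol to 1 uM final; plates sit 6 hr at 37 C, 5% CO2. A luciferase reagent is added and light output recorded after 30 min at room temperature.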

[5] = qHTS assay to identify small molecule antagonists of the estrogen related receptor (ERR) signaling pathway from Tox21 library - cell viability counter screen (AID 1224834); note: nearly all actives have a fitted effect of over 30% in size
Outline: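 CellTiter-Fluor fluorescence, read after 30 min at 37 C, measures viability of ERR cells. Cells plated at 2,000/well and incubated 6 h before pin-tool compound addition, then exposed 17.5 hours at 37 C.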

[6] = target: Luciferin 4-monooxygenase (Photinus pyralis) (UniProt P08659); test: qHTS assay to identify small molecule inhibitors of firefly luciferase (AID 1224835); note: series mostly up to about 120 µM; nearly all actives have a fitted effect of over 25% in size
Sequence of Luciferin 4-monooxygenase (Photinus pyralis) (P08659 whole entry, looked up): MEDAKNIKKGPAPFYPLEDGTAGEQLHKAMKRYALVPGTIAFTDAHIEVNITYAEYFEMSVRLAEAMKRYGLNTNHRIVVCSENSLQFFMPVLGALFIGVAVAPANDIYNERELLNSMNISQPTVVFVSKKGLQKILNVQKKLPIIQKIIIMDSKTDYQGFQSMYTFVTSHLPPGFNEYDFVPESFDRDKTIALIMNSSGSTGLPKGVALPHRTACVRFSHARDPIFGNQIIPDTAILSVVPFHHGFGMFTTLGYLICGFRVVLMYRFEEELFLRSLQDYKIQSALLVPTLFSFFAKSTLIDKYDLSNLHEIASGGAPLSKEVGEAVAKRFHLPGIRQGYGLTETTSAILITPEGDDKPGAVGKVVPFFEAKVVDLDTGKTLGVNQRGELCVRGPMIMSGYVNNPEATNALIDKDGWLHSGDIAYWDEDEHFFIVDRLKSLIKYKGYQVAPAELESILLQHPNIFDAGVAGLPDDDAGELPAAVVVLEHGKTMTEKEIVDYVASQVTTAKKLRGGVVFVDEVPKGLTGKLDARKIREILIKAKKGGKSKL
Outline: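 Quantitative HTS format; KM concentrations of both substrates. Purified P. pyralis FLuc activity quantified from luminescence images.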

[7] = qHTS assay to identify small molecule antagonists of the constitutive androstane receptor (CAR) signaling pathway - cell viability counter screen (AID 1224837); note: series mostly up to about 92 µM; nearly all actives have a fitted effect of over 45% in size
Outline: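 Cytotoxicity counter-screen: CellTiter-Fluor fluorescence after 23 h compound exposure (15-point qHTS) in double-stable HepG2-CYP2B6-hCAR cells, with 50 nM CITCO added.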

[8] = qHTS assay to identify small molecule antagonists of the estrogen related receptor signaling pathway with the pleiotropic PPARgamma coactivator (PGC) from Tox21 10K library - cell viability counter screen (AID 1224840; active = well fitted cell-killing curve with a large enough effect in the repeat runs, not every such curve was filed as active; note: nearly all actives have a fitted effect of over 40% in size)
Outline: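 Counter-screen for cytotoxicity: after 17.5 h compound exposure at 37 C, CellTiter-Fluor reagent added to PGC/ERR cells for 30 min and fluorescence read. Cells were seeded at 2,000 per well 6 h before dosing.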

[9] = qHTS assay to identify small molecule antagonists of the estrogen related receptor signaling pathway with the pleiotropic PPARgamma coactivator (PGC) from Tox21 10K library (AID 1224841; call rule not given here; note: series mostly up to about 92 µM; actives are mostly falling curves and most rising ones were filed inactive; nearly all actives have a fitted effect of over 50% in size)
Outline: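 Luminescence (One-Glo, 30 min at room temperature) after 18 h compound treatment at 37 C of PGC/ERR reporter cells plated at 2,000 cells/well and settled 6 h beforehand.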

[10] = qHTS assay to identify small molecule agonists of the estrogen related receptor signaling pathway with the pleiotropic PPARgamma coactivator (PGC) from Tox21 10K library (AID 1224842); note: nearly all actives have a fitted effect of over 15% in size
Outline: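 PGC/ERR reporter cells (NTP line) were seeded 2,000 per well, rested 6 h at 37 C/5% CO2, then pin-dosed with compounds in DMSO for 18 h at 37 C; luciferase read by One-Glo luminescence after 30 min at room temperature.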

[11] = test system: estrogen-related receptor alpha (ERRalpha) with PGC-1alpha coactivator, human; test: qHTS assay to identify small molecule antagonists of the estrogen related receptor signaling pathway with the pleiotropic PPARgamma coactivator (PGC) (AID 1224821; calls by dose curve;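 note: series mostly up to about 46 µM; lower luminescence signal means antagonism of PGC/ERR signalling; nearly all actives have a fitted effect of over 50% in size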)
Outline: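 A PGC/ERR cell line supplied by NTP is seeded, allowed 6 h at 37 C, and treated with test compounds in DMSO for 18 h. Signal is then measured as luciferase luminescence using One-Glo.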

[12] = qHTS assay to identify small molecule agonists of the constitutive androstane receptor (CAR) signaling pathway - cell viability counter screen (AID 1224836); note: series mostly up to about 92 µM; nearly all actives have a fitted effect of over 45% in size
Outline: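 Fluorescence from CellTiter-Fluor indicates live cells after 23 h exposure. The human hepatoma line expresses hCAR and a CYP2B6-2.2kb reporter. Incubation medium contains 0.75 uM PK11195 (final).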

[13] = target: Nuclear receptor subfamily 1 group I member 3 (Homo sapiens) (UniProt Q14994); test: qHTS assay to identify small molecule antagonists of the constitutive androstane receptor (CAR) signaling pathway (AID 1224838);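 note: HepG2 cells stably expressing hCAR with CYP2B6 luciferase reporter stimulated by CITCO; nearly all actives have a fitted effect of over 40% in size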
Sequence of Nuclear receptor subfamily 1 group I member 3 (Homo sapiens) (Q14994 whole entry, looked up): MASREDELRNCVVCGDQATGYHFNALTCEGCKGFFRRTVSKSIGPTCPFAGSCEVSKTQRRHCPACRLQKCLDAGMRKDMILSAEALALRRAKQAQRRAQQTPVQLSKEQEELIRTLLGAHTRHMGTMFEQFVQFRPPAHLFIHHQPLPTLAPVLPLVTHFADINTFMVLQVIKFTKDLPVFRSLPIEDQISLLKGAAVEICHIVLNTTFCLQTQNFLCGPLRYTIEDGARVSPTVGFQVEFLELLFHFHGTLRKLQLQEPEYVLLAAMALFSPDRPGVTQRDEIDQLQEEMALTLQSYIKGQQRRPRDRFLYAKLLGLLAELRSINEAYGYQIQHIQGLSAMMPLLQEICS
Outline: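 Antagonism measured as luciferase signal (ONE-Glo, 30 min, room temperature) in CAR-stimulated cells: HepG2-CYP2B6-hCAR double-stable line exposed 24 hr at 37 C to compound in a 15-point series plus 50 nM CITCO.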

[14] = target: Nuclear receptor subfamily 1 group I member 3 (Homo sapiens) (UniProt Q14994); test: qHTS assay to identify small molecule agonists of the constitutive androstane receptor (CAR) signaling pathway (AID 1224839);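 note: HepG2 cells stably carrying human CAR and a CYP2B6 luciferase reporter; series mostly up to about 92 µM; nearly all actives have a fitted effect of over 15% in size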
Outline: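 Stable hCAR/CYP2B6-2.2kb HepG2 line in DMEM with 10% FBS; compounds (15 concentrations) and 0.75 uM PK11195 final, 24 h at 37 C/5% CO2, then ONE-Glo luminescence after 30 min.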

[15] = target: Thyrotropin receptor (Homo sapiens) (UniProt P16473); test: qHTS assay to identify small molecule agonists of the thyroid stimulating hormone receptor (TSHR) signaling pathway (AID 1224843; calls by dose curve; note: nearly all actives have a fitted effect of over 45% in size)
Sequence of Thyrotropin receptor (Homo sapiens) (P16473 whole entry, looked up): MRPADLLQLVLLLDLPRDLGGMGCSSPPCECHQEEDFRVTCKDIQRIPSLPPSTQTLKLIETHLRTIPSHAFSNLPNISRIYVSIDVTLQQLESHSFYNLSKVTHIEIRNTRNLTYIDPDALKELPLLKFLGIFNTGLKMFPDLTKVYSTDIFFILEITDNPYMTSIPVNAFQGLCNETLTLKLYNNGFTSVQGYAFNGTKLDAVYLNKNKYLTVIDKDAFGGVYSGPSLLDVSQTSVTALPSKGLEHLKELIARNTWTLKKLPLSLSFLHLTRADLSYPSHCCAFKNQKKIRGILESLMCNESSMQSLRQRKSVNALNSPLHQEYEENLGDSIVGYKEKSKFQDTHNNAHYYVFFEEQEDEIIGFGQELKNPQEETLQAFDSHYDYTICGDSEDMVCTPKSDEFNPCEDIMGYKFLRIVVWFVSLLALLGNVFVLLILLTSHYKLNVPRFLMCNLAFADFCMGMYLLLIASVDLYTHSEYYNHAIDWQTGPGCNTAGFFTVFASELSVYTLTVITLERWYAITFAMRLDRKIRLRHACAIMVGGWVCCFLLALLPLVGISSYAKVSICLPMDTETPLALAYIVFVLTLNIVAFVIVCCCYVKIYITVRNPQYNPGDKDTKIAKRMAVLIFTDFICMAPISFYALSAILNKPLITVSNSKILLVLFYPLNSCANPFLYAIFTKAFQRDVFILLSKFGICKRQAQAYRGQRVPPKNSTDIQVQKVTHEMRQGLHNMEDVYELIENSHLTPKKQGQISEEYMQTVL
Outline: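 Compounds are titrated over 15 concentrations, in triplicate, onto TSHR-HEK293 cells seeded at 800/well. Plates sit 30 min at room temperature before cAMP-d2 and anti-cAMP cryptate are added; signal is read after a further hour.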

[16] = qHTS assay to identify small molecule agonists of the retinoic acid receptor (RAR) signaling pathway (AID 1159553)
Outline: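 Luminescence was measured 30 min after luciferase reagent addition at room temperature. Before that, C3RL4 reporter cells (1,000 per well, plated overnight) were treated with compound for 6 hr at 37 C and 5% CO2.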
% is set by controls: 0 for no effect and ±100 for the full control effect.

CCCCOCCOC(=O)COc1nc(Cl)c(Cl)cc1Cl
inactive: Potency [1] | outcome [2] | outcome [3] | outcome [4] | Potency [5] | Potency [6] | Potency [7] | outcome [8] | Potency [9] | outcome [10]

NC(CO)C(=O)NNCc1ccc(O)c(O)c1O (stereo unspecified)
inactive: outcome [11]

COc1ccc(C2CNC(=O)C2)cc1OC1CCCC1 (stereo unspecified)
inactive: outcome [11]

C[C@@H](Oc1ccc(CNC(=O)c2cccnc2Oc2ccc3c(c2)OCO3)c(F)c1)C(=O)O
inactive: Potency [1] | outcome [2] | outcome [3] | Potency [5] | Potency [12] | Potency [7] | outcome [13] | Potency [14] | outcome [8] | Potency [9] | outcome [10]

C[Si](C)=O
inactive: activation [1] 8.36% [at 6.98 µM] | activity change, negative = cytotoxicity [2] 0.062% [at 6.97 µM] | activity change, negative = cytotoxicity [3] 3.8% [at 8.39 µM] | viability change, negative = cytotoxic [5] 2.07% [at 8.39 µM] | activity change, negative = inhibition [6] 5.26% [at 10.5 µM] | activity change, negative = cytotoxicity [7] 1.39% [at 8.39 µM] | activity, negative = inhibition [13] -3.72% [at 8.39 µM] | activation [14] -0.11% [at 8.39 µM] | viability change, negative = cytotoxic [8] 10.2% [at 8.39 µM] | activity, negative = inhibition [9] -4.65% [at 8.39 µM] | activation [10] -1.46% [at 8.39 µM] | activation [15] 1.85% [at 8.39 µM]

N[C@@H](CCC(=O)N[C@@H](CS)C(=O)NCC(=O)O)C(=O)O
inactive: activation [1] 2.72% [at 15.8 µM] | activity change, negative = cytotoxicity [2] -1.04% [at 15.8 µM] | activity, negative = inhibition [4] 29.9% [at 19 µM] | Potency [16] | viability change, negative = cytotoxic [5] 0.69% [at 19 µM] | viability change, negative = cytotoxic [12] 2.39% [at 19 µM] | activity change, negative = cytotoxicity [7] 7.5% [at 19 µM] | viability change, negative = cytotoxic [8] 15.7% [at 19 µM] | activation [15] 2.71% [at 19 µM]

CCn1ccc(NS(=O)(=O)c2ccc(N)cc2)nc1=O
inactive: Potency [1] | outcome [2] | outcome [3] | Potency [5] | Potency [12] | Potency [7] | outcome [13] | Potency [14] | outcome [8] | Potency [9] | outcome [10] | Potency [15]

CCC(C=O)CC
inactive: Potency [1] | outcome [2] | outcome [3] | Potency [5] | Potency [6] | Potency [7] | outcome [13] | Potency [14] | outcome [8] | Potency [9]

C=C(C)C(=O)OCc1ccccc1
inactive: Potency [1] | outcome [2] | outcome [3] | Potency [6] | Potency [7] | outcome [13] | Potency [14] | outcome [8] | Potency [9] | outcome [10]

c1ccc2nccnc2c1
inactive: Potency [1] | outcome [2] | outcome [3] | Potency [6] | Potency [12] | Potency [7] | outcome [13] | outcome [8] | Potency [15]

CC(C)CCCCOC(=O)c1ccccc1C(=O)OCCCCC(C)C
inactive: Potency [1] | outcome [2] | outcome [3] | Potency [6] | Potency [12] | Potency [7] | outcome [13] | Potency [14] | outcome [8] | Potency [9] | outcome [10]

Cc1cc(Cl)c(C)cc1Cl
inactive: Potency [1] | outcome [2] | outcome [3] | Potency [6] | Potency [7] | outcome [13] | outcome [8] | Potency [9] | outcome [10]

COc1cc(NS(=O)(=O)c2ccc(N)cc2)nc(OC)n1
inactive: Potency [1] | outcome [2] | outcome [3] | Potency [5] | Potency [6] | Potency [12] | Potency [7] | outcome [13] | outcome [8] | Potency [9] | outcome [10]
